Measurements reported in PubChem BioAssay (Tox21).
Several values for one entry are separate records, joined by “and”; a condition that tells them apart may be missing. Equal entries are not always repeated. Results filed as inconclusive are left out. A call without a number means that no potency is given here. The source holds several records for some structures; these can differ, active in one and inactive in another. Activity calls are given as the source filed them. Calls follow the shape of the full dose curve.
Potency is read from the fitted curve at half-maximal effect.

Test: qHTS assay to identify small molecule agonists of H2AX - cell viability counter screen (AID 1224847); also: nearly all actives have a fitted effect of over 30% in size; as to activity change, negative = cytotoxicity: top concentration of the series differs between compounds
Conditions: CHO-K1 viability, CellTiter-Glo luminescence, 3 h; series mostly up to 154 µM; activity change, negative = cytotoxicity: at the top concentration
Excerpt: National Center for Advancing Translational Sciences [NCATS]
NIH Chemical Genomics Center [NCGC]
U.S. Environmental Protection Agency [EPA]
National Institutes of Environmental Health Sciences [NIEHS]
National Toxicology Program [NTP]
U.S. Food and Drug Administration [FDA]
HTRF phospho-H2AX (Ser139) assay (Cisbio Bioassays, US) enables the quantitative detection of the histone variant H2AX when phosphorylated on serine 139. When double-stranded DNA breaks, either by ionizing radiation or endogenous physiological processes, H2AX becomes phosphorylated at Ser139. This phospho-Ser139 serves as a sensitive biomarker for the detection of such breaks, localizing the site of DNA repair. So, HTRF phospho-H2AX Ser139 is a pertinent assay to study genome stability, the cell cycle, DNA repair, and it serves as a biomarker for cancer, and to understand aging. Wild type CHO-K1 cells were used to identify the inducers of Phospho-H2AX Ser 139 from the Tox21 compound collections. Also cytotoxicity of the Tox21 10K compound library against the CHO-K1 cell line was tested by measuring the cell viability using CellTiter-Glo assay (Promega, Madison, WI).
Tox21 Assay Protocol Summary:
The CHO-K1 cells suspended in culture medium containing 10% FBS were dispensed at 1000 cells/ 3 ul/well in 1536-well white wall/solid bottom plates (Greiner Bio-One North America, NC) using a Multidrop Combi (Thermo Fisher Scientific Inc., Waltham, MA). After the assay plates were incubated at 37C overnight, 23 nl of compounds at 15 concentrations (from 5-48 columns) or positive control (from 1 to 4 columns) were transferred to the assay plates using a Pintool station (Wako, San Diego, CA) into each well resulting in a final DMSO concentration of 0.76%. After 3hr incubation at 37C, 3 uL/well CellTiter-Glo luminescent cell viability reagent (Promega Corporation, Madison, WI) was added using a Flying Reagent Dispenser (FRD) (Aurora Discovery, CA). After incubation at room temperature for 30 min, the luminescence intensity was read using a ViewLux plate reader (PerkinElmer, Waltham, MA).
In the case of `CCC/C=C/C=O`, the Potency is reported as “inactive”.
In the case of `O=S1(=O)CCCO1`, the Potency is reported as “inactive”.
In the case of `C=CC(C)(O)CCC=C(C)C` (stereo not given), the Potency is reported as “inactive”.
For `C[C@]12CC[C@@H]3c4ccc(O)cc4CC[C@H]3[C@@H]1CC[C@H]2O`, the “activity change, negative = cytotoxicity” value was -10.3% (inactive).
For `Nc1cc(Cl)c(N)c(Cl)c1`, the Potency was “inactive”.
With `Cc1ccc(S(=O)(=O)O)cc1C` the Potency was “inactive”.
In the case of `COc1cc([C@H]2Oc3cc([C@H]4Oc5cc(O)cc(O)c5C(=O)[C@@H]4O)ccc3O[C@@H]2CO)ccc1O`, the “activity change, negative = cytotoxicity” value is reported as -3.5% [at 70.9 µM] (inactive).
In the case of `C1COCCN1`, the Potency is reported as “inactive”.
In the case of `Nc1ccc2c(c1)C(=O)c1ccccc1C2=O`, the Potency is reported as 98.9 µM (active) and inactive.
In the case of `CC(C)(C)c1cccc(C(C)(C)C)c1O`, the Potency is reported as “inactive”.
For `[O-]/[N+](=N\O)c1ccccc1`, the Potency was “inactive”.
For `NC[C@H](O)c1ccc(O)c(O)c1`, the Potency was “inactive”.
For `COC(=O)c1ccc(C)cc1`, the Potency was “inactive”.
With `C/C=C/C(=O)N(CC)c1ccccc1C` the Potency was “inactive”.
In the case of `O=C(O)COCCN1CCN(C(c2ccccc2)c2ccc(Cl)cc2)CC1` (stereo not given), the Potency is reported as “inactive”.
With `CN(Cc1cnc2nc(N)nc(N)c2n1)c1ccc(C(=O)N[C@@H](CCC(=O)O)C(=O)O)cc1` the Potency was 636 nM (active) and 1.1 µM (active).
For `CN(C)/N=N/c1nc[nH]c1C(N)=O`, the Potency was “inactive”.
In the case of `NCCOCCO`, the Potency is reported as “inactive”.
With `CCCCCCCCCCCCCO` the “activity change, negative = cytotoxicity” value was 1.68% (inactive).
In the case of `O=C(O)c1cc(=O)[nH]c(=O)[nH]1`, the Potency is reported as “inactive”.
For `CN(C)CCCN1c2ccccc2Sc2ccc(Cl)cc21`, the Potency was 55.2 µM (active).
In the case of `CC(=O)Oc1ccc(C(c2ccc(OC(C)=O)cc2)c2ccccn2)cc1`, the Potency is reported as “inactive”.
For `CC/C=C\C/C=C\C/C=C\CCCCCCCC(=O)O`, the Potency was “inactive”.
With `CC(=O)Oc1c(C)c(C)c2c(c1C)CC[C@@](C)(CCC[C@H](C)CCC[C@H](C)CCCC(C)C)O2` the Potency was “inactive”.
With `Nc1ccc(O)c(N)c1` the Potency was 56.3 µM (active) and 50.5 µM (active).
For `CC(C)[N+](C)(CCOC(=O)C1c2ccccc2Oc2ccccc21)C(C)C`, the “activity change, negative = cytotoxicity” value was -5.07% [at 70.9 µM] (inactive).
With `CCCCCC=O` the Potency was “inactive”.
In the case of `CCc1cccc2c3c([nH]c12)C(CC)(CC(=O)O)OCC3` (stereo not given), the Potency is reported as “inactive”.
In the case of `NCCN`, the Potency is reported as “inactive”.
In the case of `CC(=O)[C@H]1CC[C@H]2[C@@H]3CC=C4C[C@@H](O)CC[C@]4(C)[C@H]3CC[C@]12C`, the “activity change, negative = cytotoxicity” value is reported as 5.35% [at 70.9 µM] (inactive).
In the case of `FC(F)(F)C(Cl)Br` (stereo not given), the Potency is reported as “inactive”.
For `CC(C)(Oc1ccc(Cl)cc1)C(=O)O`, the Potency was “inactive”.
For `Cc1ccc(S(=O)(=O)NCl)cc1`, the Potency was “inactive”.
For `Oc1c(Cl)ccc(Cl)c1Cl`, the Potency was “inactive”.
With `C[N+](C)(C)CCO` the Potency was “inactive”.
For `CC1(C)O[C@@H]2C[C@H]3[C@@H]4C[C@H](F)C5=CC(=O)C=C[C@]5(C)[C@@]4(F)[C@@H](O)C[C@]3(C)[C@]2(C(=O)CO)O1`, the Potency was “inactive”.
In the case of `Nc1cc([N+](=O)[O-])ccc1C(=O)O`, the Potency is reported as “inactive”.
With `C=C[Si](OCCOC)(OCCOC)OCCOC` the Potency was “inactive”.
For `O=Cc1ccccc1C=O`, the “activity change, negative = cytotoxicity” value was -0.542% [at 70.9 µM] (inactive).
With `CCC(Cc1c(I)cc(I)c(N)c1I)C(=O)O` (stereo not given) the Potency was “inactive”.
